Screens (PubChem)
GPR151 activ: activates the human receptor GPR151; PathHunter beta-arrestin GPR151 cells, luminescence; 650,000 tested, 1% active; Q8TDV0; activation, % at 11.2 µM; in the data active = activation above about 4.9%
MITF primary: blocks human microphthalmia-associated transcription factor. O75030. AlphaScreen MITF homodimerization, bead proximity signal. inhibition, % at 2.6 µM. 650,000 tested, 0.91% active. AID 1259374; in the data active = inhibition above about 50%
TEAD-YAP inh: TEAD-YAP interaction inhibition; inhibition, % at 9.12 µM; 640,000 tested, 1.4% active; HEK-TIYL cells, TEAD-Gal4/YAP UAS-luciferase luminescence; in the data active = inhibition above about 32%
FBW7 act: human FBW7 E3 ligase activation, primary screen. Q969H0. normalized activity (activation), % at 26.1 µM. 650,000 tested, 0.13% active. AlphaScreen FBW7–phospho-cyclin E peptide binding, activator screen. AID 1259310; in the data active = normalized activity above about 1.9%;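 note: purified mutant Fbw7 with reduced substrate affinity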
Target sequence (Q969H0 whole entry, looked up): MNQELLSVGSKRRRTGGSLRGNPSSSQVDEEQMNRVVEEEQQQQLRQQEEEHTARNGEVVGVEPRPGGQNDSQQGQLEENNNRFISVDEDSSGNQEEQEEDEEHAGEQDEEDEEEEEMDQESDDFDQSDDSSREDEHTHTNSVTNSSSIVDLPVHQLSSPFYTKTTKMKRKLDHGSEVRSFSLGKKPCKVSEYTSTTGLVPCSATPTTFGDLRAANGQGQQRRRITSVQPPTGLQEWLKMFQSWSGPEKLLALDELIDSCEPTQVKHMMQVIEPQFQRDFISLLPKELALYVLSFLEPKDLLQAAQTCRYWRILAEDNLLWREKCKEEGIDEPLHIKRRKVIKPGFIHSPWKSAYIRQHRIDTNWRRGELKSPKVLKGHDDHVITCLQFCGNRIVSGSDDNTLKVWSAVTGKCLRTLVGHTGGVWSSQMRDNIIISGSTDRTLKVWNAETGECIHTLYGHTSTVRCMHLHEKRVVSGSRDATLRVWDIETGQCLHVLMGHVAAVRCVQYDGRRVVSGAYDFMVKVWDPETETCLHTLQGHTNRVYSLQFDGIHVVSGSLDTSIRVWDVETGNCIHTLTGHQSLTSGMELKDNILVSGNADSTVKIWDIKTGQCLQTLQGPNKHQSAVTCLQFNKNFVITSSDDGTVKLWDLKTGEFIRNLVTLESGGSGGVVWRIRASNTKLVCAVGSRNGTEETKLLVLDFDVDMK
Numbers stand for hits; i = inactive; ! = not active in a repeat. Rows were chosen to be rich in hits. Some 3.4% of all compounds tested hit in one or more screens of this group.

SMILES | GPR151 activ | MITF primary | TEAD-YAP inh | FBW7 act
O=C1c2cccc3c(Cl)ccc(c23)C(=O)N1O | i | i | 45 | i
O=C(CSc1ncccc1C(=O)O)c1ccc2c(c1)OCCO2 | i | i | 34 | i
COc1cc(/C=C/[N+](=O)[O-])ccc1OCc1cccc(C(=O)O)c1 | i | 56.3 | 77.2 | i
CCCCC(=O)NC(c1ccccc1Cl)c1ccc2cccnc2c1O (configuration not stated) | i | i | 87 | i
CCOC(=O)CN=C(C)c1c(C)[nH]n(-c2nc3ccccc3s2)c1=O | i | i | 49 | i
Cc1ccc(N(CC(=O)Nc2cccc([N+](=O)[O-])c2)S(C)(=O)=O)c(C)c1 | i | i | i | i
O=C(O)CNc1ncnc2ccc(Br)cc12 | i | i | i | i
CCOc1ccc(C2NC(=O)NC(C)=C2C(=O)OCc2ccc3c(c2)OCO3)cc1 (configuration not stated) | i | i | 56 | i
Cc1cccc(C(=O)NC(=S)Nc2cccc(C(=O)O)c2)c1 | i | i | i | i
Cc1cccc(C(c2sc3nc(C)nn3c2O)N2CCC(C(N)=O)CC2)c1 (configuration not stated) | i | i | i | i
N#C/C(=C/c1cccc([N+](=O)[O-])c1)C(=O)Nc1ccc(O)cc1 | i | i | i | i
CN1CCN(c2ncn(-c3ccc(Nc4nccc(-c5cc(F)cc(N6CCOCC6)c5)n4)cc3)n2)CC1 | i | i | 56 | i
Cc1nnc(SCc2cnc(-c3ccc(C(C)C)cc3)s2)n1C | i | i | 58 | i
CCNc1ccc(C(=O)OCC(=O)OC(C)(C)C)cc1[N+](=O)[O-] | i | i | i | i
CC(C)c1cc(CNC(=O)c2cc(COc3ccc4ncccc4c3)on2)on1 | i | i | i | i
O=C(C1CCN(Cc2cc(Cl)ccc2O)CC1)N1CCN(Cc2ccccc2)CC1 | i | 59 | i | i
COc1cc(Nc2nccn3c(-c4ccc(C)cc4)cnc23)cc(OC)c1OC | i | i | 46 | i
CCOC(=O)c1c(C)[nH]c(C2=NNC(=NC3CC3)SC2)c1C | i | i | 78 | i
Cc1ccc(CN2C(=O)C(C)Oc3ccccc32)c(C)c1 (configuration not stated) | i | i | i | i
CCN(CC)c1ccc2c(c1)OC(N)=C(C#N)C2c1ccccc1 (configuration not stated) | i | i | i | 3.4
CC1CC(C)CN(CCCNC(=O)C2CCCN(S(C)(=O)=O)C2)C1 (configuration not stated) | i | i | i | i
c1cncc(Nc2nc(NCCN3CCOCC3)c3ncn(-c4ccsc4)c3n2)c1 | i | i | 51 | i
O=C(Nc1ccc2nn(-c3ccccc3)nc2c1)C(F)(F)F | i | i | i | i
O=C(N/N=C\c1c[nH]c2ccccc12)c1ccc(O)cc1 | i | i | i | i
Cc1cc2c(cc1C)-c1nc3ccccc3cc1C2=O | i | i | i | i
SMILES | GPR151 activ | MITF primary | TEAD-YAP inh | FBW7 act
CCOC(=O)CC(NC(=O)Cc1ccccc1)c1ccccc1Cl (configuration not stated) | i | i | i | i
Cc1ncn(-c2ccc(Nc3nccc(Nc4cccc(N)c4)n3)cc2)n1 | i | i | 34.7 | i
COc1ccc(C(=O)C[n+]2cc(-c3ccc(OC)cc3)n3c2CCCCC3)cc1 | i | i | 38 | i
Cn1c(=O)c2c(ncn2CC(=O)Nc2sc3c(c2C(N)=O)CCCC3)n(C)c1=O | i | i | i | i
O=C1C=C(NCc2ccc(Cl)cc2)CC(c2ccco2)C1 (configuration not stated) | i | i | i | i
COc1ccc(-c2c(C)oc3cc(OS(C)(=O)=O)ccc3c2=O)cc1OC | i | i | 34.2 | i
COc1cc(Nc2nc(Nc3cccc(N(C)C)c3)ncc2C)cc(OC)c1OC | i | i | 54 | i
COc1cc(OC)cc(C(=O)N/N=C(\C)CC(=O)Nc2ccccn2)c1 | i | i | 56 | i
O=C(O)C(=O)/C(=C\c1ccsc1)c1ccc2ccccc2n1 | i | i | 45 | i
COc1ccc2c(c1)C(C)=CC(C)(C)N2C(=O)CCl | i | i | 35 | i
Cc1ccc(/C=N/NC(=O)CNc2ccccc2C)cc1 | i | i | 44 | i
Cc1onc(-c2ccccc2)c1C(=O)Nc1sc2c(c1C#N)CCCC2 | i | i | 31.9 | i
O=C(Nc1ccc2[nH]ncc2c1)[C@H]1CCN(C(=O)[C@H](O)CSc2ccc(Br)cc2)C1 | i | i | i | i
O=C(Nc1ccccc1)c1ccccc1Nc1ccnc(Nc2ccc(N3CCOCC3)cc2)c1 | i | i | i | i
COc1cc(NC(=O)c2cccc(-n3ncc4cc(Nc5ccccc5F)ccc43)c2)cc(OC)c1OC | i | i | 33 | i
Cc1cc(=O)oc2cc(NC(=S)NCc3ccc(C(=O)O)cc3)ccc12 | i | i | i | i
CC(=O)Nc1ccc(Nc2nc(-c3cccc(N)c3)nc3c2ncn3C(C)C)cc1 | i | i | 38 | i
CCOC(=O)N1CCN(C(=O)c2ccc(Cn3c(=S)[nH]c4ccccc4c3=O)cc2)CC1 | i | i | 45 | i
O=C(Cc1ccc(Br)cc1)Nc1ccncc1 | i | i | 50 | i
O=C1Nc2ccccc2/C1=N/n1c(-c2ccccc2)nc2ccccc2c1=O | i | i | 32.3 | i
O=C(COc1ccc(F)cc1)Nc1nccs1 | i | i | i | i
Cc1nc(C)c(/C(O)=C/c2nc3ccccc3oc2=O)s1 | i | 58 | i | i
Cc1ccc(NC(=O)CC2SC(=O)NC2=O)c(C)c1 (configuration not stated) | i | i | i | i
Cc1ccc(-c2c3cc(O)c(=O)cc-3oc3cc(O)c(O)cc23)cc1 | i | 102 | i | i
O=C(COc1ccc2c(c1)oc(=O)c1ccccc12)c1ccc2c(c1)OCO2 | i | i | i | i
SMILES | GPR151 activ | MITF primary | TEAD-YAP inh | FBW7 act
O=C(NCC1CCCO1)c1ccc2ccccc2c1 (configuration not stated) | i | i | i | i
Cc1oc(-c2ccc(Cl)cc2)nc1CN1CCCC(C(=O)NCc2cccnc2)C1 (configuration not stated) | i | i | 46 | i
CCOC(=O)c1c(NC(=O)c2c(C)nn(-c3ccccc3)c2Cl)sc2c1CCCC2 | i | i | i | i
CCn1c(=O)c2c(nc3n(CCc4ccccc4)c(C)cn23)n(C)c1=O | i | i | i | i
CCCN1CCN(c2cc(Nc3cccc(OC)c3)c3c4c(onc24)-c2ccccc2C3=O)CC1 | i | 61 | i | i
CC(C)CC1(C)NC(=O)N(CC(=O)NCC(F)(F)F)C1=O (configuration not stated) | i | i | i | i
Nc1ccc2nc(-c3ccc(O)cc3)sc2c1 | i | i | 76 | i
O=S(=O)(Nc1ccc2cn[nH]c2c1)c1ccc2ccccc2c1 | i | i | i | i
CCSc1ccccc1C(=O)Nc1cccnc1 | i | i | i | i
Cc1cc(C)n(-c2nncn2/N=C/c2cccc([N+](=O)[O-])c2)n1 | i | i | i | i
Cc1ncn(-c2ccc(Nc3nccc(-c4cc(F)cc(-c5cn[nH]c5C)c4)n3)cc2)n1 | i | i | 37 | i
Cc1cc2c(N3CCN(c4ccccc4)CC3)ncnc2s1 | i | i | i | i
COc1ccc(S(=O)(=O)N(CC(=O)O)c2cccc(Cl)c2)cc1 | i | i | i | i
CC(C)CCOC(=O)C[N+](C)(C)CCOC1CC2CCC1(C)C2(C)C (configuration not stated) | i | i | 37 | i
CCc1cc2c(=O)c(-c3ccc4c(c3)OCO4)coc2cc1OC(C)=O | i | i | i | i
CCOC(=O)c1cccc(NC(=O)COc2ccccc2[N+](=O)[O-])c1 | i | i | i | i
COc1ccc(NC(=O)CN(c2ccc(Br)c(C)c2)S(C)(=O)=O)cc1 | i | i | i | i
O=C(COc1ccc2c(c1)CCC2)Nc1nccs1 | i | i | 74 | i
Nc1ccc(C(=O)Nc2ccc3nc(NC(=O)C4CCCCC4)sc3c2)cc1 | i | i | 40.0 | i
Cc1ccc(S(=O)(=O)N2CCN(c3ccc(C(N)=O)cc3[N+](=O)[O-])CC2)cc1 | i | i | 37 | i
